This passage reports Potency and outcome results from PubChem BioAssay (Tox21).

Where “and” joins values, the source holds several entries; their conditions need not be identical. Equal values may be shown once. Records with an inconclusive call do not appear. Calls of active or inactive are those of the source. Unless noted, calls follow the shape of the dose curve; as a rule, active = well fitted curve in the direction sought with a large enough effect in the repeat runs; inconclusive = weak or mixed curves; inactive = no such curve, though single readings can be large; an effect the other way counts as inactive or inconclusive.

Test [1] is described as follows: qHTS assay to identify small molecule antagonists of the glucocorticoid receptor (GR) signaling pathway - cell viability counter screen (AID 720693). Also: nearly all actives have a fitted effect of over 55% in size. Background: In qHTS, concentration-response curves come from the screen itself.
The nature of test [2]: qHTS assay for identifying genotoxic compounds that show differential cytotoxicity against isogenic chicken DT40 cell lines with known DNA damage response pathways - wild type cell line (AID 743012). Also: nearly all actives have a fitted effect of over 60% in size. Also: potency is read from the fitted curve at half-maximal effect. The essentials: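 Wild type DT40, 300 cells/well, ~0.5 h settle at 37 C/5% CO2; compounds in DMSO added by pintool; 40 h at 37 C/5% CO2; CellTiter-Glo, 30 min RT; luminescence.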

Test [3] in a line: qHTS assay for identifying genotoxic compounds that show differential cytotoxicity against isogenic chicken DT40 cell lines with known DNA damage response pathways - Rev3 mutant cell line (AID 743014). Also: nearly all actives have a fitted effect of over 55% in size. Also: potency is read from the fitted curve at half-maximal effect.
Test [4] in a line: qHTS assay to identify small molecule antagonists of the androgen receptor (AR) signaling pathway - cell viability counter screen (AID 743033; also: nearly all actives have a fitted effect of over 45% in size; also: potency is read from the fitted curve at half-maximal effect).
Test [5] can be described thus: qHTS assay to identify small molecule antagonists of the androgen receptor (AR) signaling pathway using the MDA cell line - cell viability counter screen (AID 743041; also: nearly all actives have a fitted effect of over 45% in size). The essentials:
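Cells were plated at 3,000 per well and left 5 h. Compounds in DMSO were then pinned in, followed by R1881. After 16 h at 37C, CellTiter-Fluor fluorescence gave viability.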

The nature of test [6]: qHTS assay for identifying genotoxic compounds that show differential cytotoxicity against isogenic chicken DT40 cell lines with known DNA damage response pathways - Rad54/Ku70 mutant cell line (AID 743015). Also: nearly all actives have a fitted effect of over 60% in size. Also: potency is read from the fitted curve at half-maximal effect.
The target in test [7] is Androgen receptor (Homo sapiens) (UniProt P10275). Nature of the test: qHTS assay to identify small molecule antagonists of the androgen receptor (AR) signaling pathway (AID 743035; active = well fitted inhibition curve with a large enough effect in the signal ratio in the repeat runs, not every such curve was filed as active; the % refers to the signal ratio). The procedure, abridged:
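Fluorescence from a beta-lactamase FRET substrate (LiveBLAzer B/G, 2 h, room temperature) measured inhibition of R1881-stimulated signaling in GeneBLAzer AR-UAS-bla HEK293 cells exposed to compound for 16 h at 37C.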

Test [8] has the same target. The test is described as follows: qHTS assay to identify small molecule agonists of the androgen receptor (AR) signaling pathway (AID 743036; active = well fitted activation curve with a large enough effect in the signal ratio in the repeat runs, with a control signal flat, not every such curve was filed as active; the % refers to the signal ratio). The procedure, abridged: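 Following a 4 h settling period, AR-UAS-bla HEK293 cells were dosed with compounds for 16 h at 37C. A 2 h room-temperature incubation with LiveBLAzer B/G FRET substrate preceded the fluorescence measurement.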

Test [9] has the same target. The test is described as follows: qHTS assay to identify small molecule agonists of the androgen receptor (AR) signaling pathway using the MDA cell line (AID 743040; also: nearly all actives have a fitted effect of over 20% in size). The procedure, abridged: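 Cells plated, 5 h at 37C/0% CO2; compound or DMSO pinned; 16 h at 37C; ONE-Glo added; luminescence measured after 30 min at room temperature. Reporter line: MDA-kb2 with MMTV-luciferase responsive to AR and GR.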

For test [10] the target is unchanged. The test is described as follows: qHTS assay to identify small molecule antagonists of the androgen receptor (AR) signaling pathway using the MDA cell line (AID 743042; also: nearly all actives have a fitted effect of over 55% in size). The procedure, abridged: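 Antagonist mode: compounds plus R1881 agonist added to MDA-kb2 AR-luc cells, incubated 16 h at 37C. Luciferase reporter luminescence quantified, with multiplexed CellTiter-Fluor readout for cell viability.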

Chain of Androgen receptor (Homo sapiens) (P10275 whole entry, looked up): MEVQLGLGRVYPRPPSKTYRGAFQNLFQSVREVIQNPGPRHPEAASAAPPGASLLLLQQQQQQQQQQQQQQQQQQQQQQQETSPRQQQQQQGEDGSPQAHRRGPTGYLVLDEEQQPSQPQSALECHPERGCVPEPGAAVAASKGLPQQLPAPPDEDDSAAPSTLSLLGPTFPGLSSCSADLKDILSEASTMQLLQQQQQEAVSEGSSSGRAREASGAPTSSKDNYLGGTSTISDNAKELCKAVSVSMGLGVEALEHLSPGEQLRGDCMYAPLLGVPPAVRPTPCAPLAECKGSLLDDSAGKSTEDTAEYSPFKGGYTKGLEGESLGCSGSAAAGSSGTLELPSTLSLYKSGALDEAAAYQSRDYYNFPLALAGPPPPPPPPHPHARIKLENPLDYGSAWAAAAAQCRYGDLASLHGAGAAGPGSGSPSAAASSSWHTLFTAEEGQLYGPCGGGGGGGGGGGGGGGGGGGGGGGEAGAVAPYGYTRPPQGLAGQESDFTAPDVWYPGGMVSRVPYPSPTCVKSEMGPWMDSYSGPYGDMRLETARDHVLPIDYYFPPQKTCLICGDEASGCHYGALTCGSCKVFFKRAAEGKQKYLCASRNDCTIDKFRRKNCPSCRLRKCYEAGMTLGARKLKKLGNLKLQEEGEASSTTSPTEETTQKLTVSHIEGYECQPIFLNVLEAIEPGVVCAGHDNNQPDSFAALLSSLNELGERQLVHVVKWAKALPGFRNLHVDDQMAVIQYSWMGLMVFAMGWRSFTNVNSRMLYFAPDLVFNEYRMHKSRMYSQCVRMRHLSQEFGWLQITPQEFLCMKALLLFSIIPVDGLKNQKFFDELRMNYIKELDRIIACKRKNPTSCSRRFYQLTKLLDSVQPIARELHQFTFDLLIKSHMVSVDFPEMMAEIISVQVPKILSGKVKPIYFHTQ

As to `CCCCCCCCC(=O)OCC(C)OC(=O)CCCCCCCC` (stereo unspecified), the Potency entry in test [1], in test [2], in [3], in [4] and in [5] was “inactive” in each case.
As for `C[C@]12CCC(=O)C=C1[C@@H]1C[C@@H]1[C@H]1[C@@H]3[C@@H]4C[C@@H]4[C@@]4(CCC(=O)O4)[C@@]3(C)CC[C@@H]12`, the Potency in test [2] was 9.44 µM (active); in test [3], 11.9 µM (active). Also, the Potency entry in test [4] and in [5] was “inactive” in each case.
As for `CCN(CCCCOC(=O)c1ccc(OC)c(OC)c1)C(C)Cc1ccc(OC)cc1` (stereo unspecified), the Potency entry in test [1], in test [6] and in test [5] was “inactive” each time.
Consider `CC(C)C[C@H](NC(=O)[C@H](Cc1ccccc1)NC(=O)c1cnccn1)B(O)O`, for which the Potency was 13.3 nM (active) and 11.9 nM (active) in test [2]; 13.3 nM (active) and 9.4 nM (active) in test [3]; 0.0076 µM (active) in test [4].
With `S=c1[nH][nH]c(=S)s1`, the Potency result in [1], in [3] and in [5] was “inactive” each time.
For the compound `CS(C)=O`, the Potency result in test [1], in [4] and in test [5] was “inactive” each time.
`CO[C@@H]1COCC[C@@H]1N[C@@H]1CC[C@@](C(=O)N2CCc3ncc(C(F)(F)F)cc3C2)(C(C)C)C1`: the Potency entry in test [1], in [4] and in test [5] was “inactive” throughout.
Take `C=CC(=O)NC(C)(C)C`: the Potency entry in test [1], in test [3], in test [4] and in test [5] was “inactive” each time.
For `O=C1CCCN1CCO`, the Potency result in test [1] and in test [5] was “inactive” in each case. The Potency in test [3] was 54.5 µM (active).
Consider `C[C@H](CN1CCCC1)C(=O)c1ccc(C(F)(F)F)cc1`, for which the Potency is 6.68 µM (active) in test [2], 10.6 µM (active) in [3] and 8.41 µM (active) in test [6]. Also, the Potency entry in test [4] and in [5] was “inactive” throughout.
Consider `O=C(N[C@@H](Cc1ccccc1)[C@@H](O)C(=O)N1C[C@@H](O)[C@@H](O)C1)c1cc2cc(Cl)ccc2[nH]1`, for which the Potency result in [1] and in test [5] was “inactive” each time.
Consider `CCCCCCCCNC`, for which the Potency entry in test [2], in test [3], in test [6] and in test [5] was “inactive” each time.
For `Cc1c(Cl)cccc1Nc1ccccc1C(=O)O`, the Potency result in [1], in test [3] and in test [5] was “inactive” each time.
Turning to `N#Cc1ccc(CC(=O)c2cccc(C(F)(F)F)c2)cc1`, the Potency result in test [1], in test [4] and in [5] was “inactive” in each case.
For the compound `CCOc1cc(OCC)c(C(C)=O)cc1OCC`, the Potency entry in test [1], in test [7], in test [5] and in [10] was “inactive” in each case. In addition, the Potency in test [3] is 60 µM (active). Besides, the result in test [8] and in [9] was inactive.
Turning to `O=C1c2ccccc2C(=O)C1c1ccc2ccccc2n1`, the Potency entry in [1], in [3] and in test [5] was “inactive” in each case.
Regarding `c1ccc(-c2ccc(-c3ccccc3)cc2)cc1`, the Potency result in test [1], in [3] and in test [5] was “inactive” throughout.
As to `CC1(C)[C@@H]2CC[C@]3(C2)[C@@H]1C(=O)CCC3(C)C`, the Potency entry in test [1], in [4], in [7], in test [5] and in test [10] was “inactive” throughout. Besides, the compound was called inactive in test [8] and in [9].
For the compound `O=C(O)c1ccc2c(c1)nc(C(=O)NC1CCN(C3CC3)CC1)n2Cc1cc(-c2ccc(Cl)s2)on1`, the Potency entry in [1], in test [3], in test [4] and in test [5] was “inactive” throughout.
In the case of `NCCOCCOCCN`, the Potency in test [2], in test [3] and in test [6] was 24.3 µM (active) in each case. Moreover, the outcome in [9] was inactive.
Turning to `N#C[C@@H]1CC(F)(F)CN1C(=O)CNC1CC2CCC(C1)N2c1ncccn1` (stereo partly specified), the Potency result in test [1], in [4], in test [7], in [5] and in test [10] was “inactive” each time. For the same compound, the result in test [8] and in test [9] was inactive.
As to `CC(C)=CCCC(C)C=O` (stereo unspecified), the Potency entry in test [1], in test [4] and in [5] was “inactive” in each case. Also, in [6], the Potency is 61.1 µM (active).
With `Cc1ccc2ccccc2c1[N+](=O)[O-]`, the Potency result in test [1], in test [4] and in test [5] was “inactive” each time.
For `O=Cc1ccc([N+](=O)[O-])cc1`, the Potency entry in [1], in test [4] and in test [5] was “inactive” throughout. Also, the Potency in test [6] was 48.9 µM (active).
With `C/C(=C(\CCO)SS/C(CCO)=C(\C)N(C=O)Cc1cnc(C)nc1N)N(C=O)Cc1cnc(C)nc1N`, the Potency result in test [1], in [6], in [4] and in test [5] was “inactive” throughout.
As to `C=C[Si]1(C)O[Si](C)(C=C)O[Si](C)(C=C)O[Si](C)(C=C)O1` (stereo unspecified), the Potency entry in [1] and in test [5] was “inactive” in each case.
In the case of `O=C(Nc1ccc2c(c1)Cc1ccccc1-2)C(F)(F)F`, the Potency result in test [1] and in test [5] was “inactive” each time. The Potency in test [6] is 54.5 µM (active).
As for `O=C(c1ccc(Cl)cc1)c1ccc(Cl)cc1`, the Potency result in test [1], in test [3], in test [7], in test [5] and in test [10] was “inactive” each time. Besides, the call in test [8] and in test [9] was inactive.
Consider `O=c1[nH][nH]c2ccccc12`, for which the Potency entry in [1], in test [4], in test [5] and in test [10] was “inactive” throughout. Also, in test [9], the outcome was inactive.
Turning to `CNc1ccccc1`, the Potency entry in test [2], in test [3], in [6], in [4] and in test [5] was “inactive” throughout.
For the compound `CC(C)=CCC/C(C)=C/C=N/O`, the Potency result in test [1], in [4] and in [5] was “inactive” in each case.
For `CC(C)(C(=O)O)c1ccc(C(O)CCCN2CCC(C(O)(c3ccccc3)c3ccccc3)CC2)cc1` (stereo unspecified), the Potency entry in [1], in [4] and in [5] was “inactive” throughout.
`CCC(CC)C(=O)O`: the Potency entry in [1], in test [3] and in test [5] was “inactive” in each case.
For `Oc1ccc(Oc2ccccc2)cc1`, the Potency in test [2] is 20.6 µM (active); in [3], 23.1 µM (active); in test [6] it was 36.6 µM (active). The Potency result in [4] and in [5] was “inactive” each time.
For `O=C(O)c1ccccc1[N+](=O)[O-]`, the Potency result in [2], in test [3], in test [6] and in test [5] was “inactive” throughout.
Regarding `COc1ccc(C(=O)Nc2ccccc2)cc1[N+](=O)[O-]`, the Potency result in test [1], in test [4] and in test [5] was “inactive” throughout.
Regarding `O=C(OCCOCCOCCOC(=O)c1ccccc1)c1ccccc1`, the Potency entry in test [1], in [4] and in test [5] was “inactive” each time.
Regarding `CCCCOC(=O)C(C)Oc1ccc(Oc2ccc(C(F)(F)F)cn2)cc1` (stereo unspecified), the Potency result in test [1] and in [5] was “inactive” in each case.
